Source: PubChem BioAssay AID2441 (National Center for Advancing Translational Sciences (NCATS), 2010)
The other results are listed elsewhere or left out. Records with an inconclusive call do not appear. The source made the active and inactive calls. Calls follow the shape of the dose curve; as a rule, active = well fitted inhibition curve with a large enough effect; inconclusive = small, poorly fitted or top-dose-only effect; inactive = flat fitted curve, though single readings scatter.

Assay: Cell cycle validation with wells to cells screening paradigm
Settings: HeLa cell cycle G2/M arrest, Hoechst DNA content imaging
Description: Understanding cell cycle regulation is a critical component in combating various diseases such as cancer. Proper execution of cell cycle activity is essential for processes such as cell growth, DNA replication, and mitosis and surveillance mechanisms function as cell cycle checkpoints at the G1, S, and G2/M phases. Thus, profiling agents which disrupt cancer cell division represents a large effort in oncology-based studies. Compound-induced cell cycle perturbations can be analyzed through changes in specific cell cycle phase markers, such as DNA content, using high content screening. […] Furthermore, recent imaging based studies have performed cell cycle analysis following compound treatment where phenotypic fingerprints for phases of the cell cycle were determined or concentration-response based testing of selected compounds and drugs was used to measure a phenotypic profile in a dose-dependent manner. […]
Reagents: 70% EtOH, Hoechst Stain, PBS Controls: 7.6 uM (final starting concentration) Vinblastine and 38.3 uM (final starting concentration) nocodazole were dispensed into columns 1 and 2, respectively, and titrated 1:2 in DMSO (16-point in duplicate). […] Plates were read on the Acumen eX3 system and concentration response curves were generated after the readings. […]
With O=c1cc(-c2ccccc2)[nH]c2nc(Cl)ccc12 the Potency was 2 µM (active).
